Measurements as given in PubChem BioAssay.
Calls of active or inactive are those of the source.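 Rule for the calls, unless noted: active = inhibition at or above 50% at 10 µM; inactive = inhibition below 50%.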

Experiments:
[1] = inhibitors of TNFa-induced NFkB p65 translocation, primary screen, imaging, HUVEC, MLSMR starter and 10KST1 sets (AID 438;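 active = inhibition above 20% together with a positive visual image hit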;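 note: compound added about 3h40 before a 20 min TNFalpha stimulation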;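 for inhibition: signal is the nuclear over cytoplasmic p65 intensity ratio per well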); conditions: HUVEC TNFa-induced p65 nuclear translocation; cell count: measured here: nuclei count (cytotoxicity indicator), at 2.08 µM; inhibition: at 2 µM, stronger effect = higher value, 0% TNFa-plus-vehicle, 100% no-TNFa wells
[2] = inhibitors of mutant huntingtin aggregation, primary screen, imaging, exon1htt(103Q)mCFP cells, high-content imaging (AID 483;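 active = visual image review flags a hit and inhibition of aggregation exceeds 20%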;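 note: compound exposure lasted 3 days before fixation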;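 for nuclei count: percent of the per-plate median nuclei count of sample wells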); conditions: exon1htt(103Q)mCFP cell line, aggregate imaging, at 2 µM; inhibition of aggregation: stronger effect = higher value; nuclei count: measured here: cell count, toxicity
[3] = inhibitors of E-selectin induction by TNFa, primary screen, imaging, HUVEC, immunofluorescence, MLSMR starter and 10KST1 sets (AID 487;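 active = visually confirmed hit in the image check and inhibition above 20%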;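 for inhibition: signal is fraction of cell area covered by stained E-selectin grains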;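 for nuclei count: 100% = median nuclei count of all wells on the same plate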); conditions: HUVEC TNFalpha-induced E-selectin immunofluorescence imaging, at 2 µM; inhibition: stronger effect = higher value; nuclei count: measured here: cell number, toxicity
[4] = target: Voltage-gated potassium channel subunit beta-2 (Rattus norvegicus) (UniProt P62483); test: KvBeta enzyme negative modulators, primary screen, biochemical, NADPH fluorescence (AID 622;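 active = fluorescence slope higher than the sample average by over 3 SD, cut at about -0.22 in these data, passing the limit was not always enough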;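 note: slope of raw intensity against log time taken from 70 to 1610 s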); conditions: recombinant KvBeta, 4-cyanobenzaldehyde reduction, at 10 µM, stronger effect = higher value
Sequence of Voltage-gated potassium channel subunit beta-2 (Rattus norvegicus) (P62483 whole entry, looked up): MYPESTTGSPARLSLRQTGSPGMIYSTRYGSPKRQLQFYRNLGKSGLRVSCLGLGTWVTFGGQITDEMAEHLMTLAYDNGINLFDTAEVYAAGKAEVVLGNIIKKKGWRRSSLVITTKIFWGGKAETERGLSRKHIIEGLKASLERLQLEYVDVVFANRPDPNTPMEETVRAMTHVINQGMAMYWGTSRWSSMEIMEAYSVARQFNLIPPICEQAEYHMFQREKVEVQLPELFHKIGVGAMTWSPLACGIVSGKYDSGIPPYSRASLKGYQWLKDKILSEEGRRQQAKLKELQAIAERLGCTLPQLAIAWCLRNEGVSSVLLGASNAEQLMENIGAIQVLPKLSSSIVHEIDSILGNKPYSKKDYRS

[5] = target: Voltage-gated potassium channel subunit beta-2 (Rattus norvegicus) (UniProt P62483); test: KvBeta positive modulators, primary screen, biochemical, NADPH fluorescence (AID 623;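 active = NADPH fluorescence slope more negative than the mean of all samples by about 3 SD, 99.7% confidence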;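 note: fluorescence intensity change per second fitted from 20 to 320 s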); conditions: Recombinant KvBeta, NADPH fluorescence decrease slope, 10 min; at 10 µM; stronger effect = lower value
[6] = target: Alpha-2C adrenergic receptor (Homo sapiens) (UniProt P18825); test: modulators of alpha2C/GIRK thallium flux, primary screen, cell-based, HEK293 alpha2C/GIRK1/2 (AID 624;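 active = fluorescence slope after compound addition differing from the mean of all screened samples at 99.7% confidence, in either direction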;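 note: slope of fluorescence ratio to pre-addition baseline per second over 15 to 24 s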); conditions: thallium flux BTC fluorescence, at 10 µM, actives lie on both sides
Sequence of Alpha-2C adrenergic receptor (Homo sapiens) (P18825 whole entry, looked up): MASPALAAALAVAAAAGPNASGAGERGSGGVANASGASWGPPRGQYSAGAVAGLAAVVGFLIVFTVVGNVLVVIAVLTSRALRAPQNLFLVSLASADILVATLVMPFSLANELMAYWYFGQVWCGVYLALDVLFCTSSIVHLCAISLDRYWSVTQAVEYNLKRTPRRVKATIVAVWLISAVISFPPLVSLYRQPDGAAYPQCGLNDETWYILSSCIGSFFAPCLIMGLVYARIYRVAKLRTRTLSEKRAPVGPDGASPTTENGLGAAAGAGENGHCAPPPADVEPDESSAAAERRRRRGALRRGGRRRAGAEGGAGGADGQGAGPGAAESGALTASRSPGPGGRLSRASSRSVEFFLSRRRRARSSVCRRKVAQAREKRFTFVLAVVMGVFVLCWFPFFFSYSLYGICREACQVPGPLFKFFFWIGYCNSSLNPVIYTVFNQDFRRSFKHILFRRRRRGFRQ

[7] = inhibitors of Sendai virus-induced IRF3 signaling, primary screen, TLR/RLR signaling modifier project, cell-based, Sendai virus stimulus, luciferase, 10K MLSCN set (AID 602276); conditions: HEK293 RL24 IRF3 luciferase reporter, at 10 µM, stronger effect = higher value;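 note: firefly luciferase from ISG56 promoter only with Renilla not read in this screen; 0% = Sendai virus plus DMSO and 100% = medium plus DMSO without virus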
[8] = inhibitors of poly I:C-induced TLR3 signaling, primary screen, cell-based, poly I:C stimulus, luciferase, 10K MLSCN set (AID 602277;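 active = inhibition of the reporter signal at or above 50%; inactive = inhibition below 50%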); conditions: HEK293-TLR3 RL24 IRF3 luciferase reporter, at 10 µM, stronger effect = higher value

| SMILES | cell count [1] | inhibition [1] | inhibition of aggregation [2] | nuclei count [2] [%] | inhibition [3] | nuclei count [3] [%] | fluorescence slope [4] | NADPH fluorescence slope [5] | slope [6] | inhibition [7] | inhibition [8] |
| --- | --- | --- | --- | --- | --- | --- | --- | --- | --- | --- | --- |
| O=S(=O)(c1ccc2nc(Cc3cccc(C(F)(F)F)c3)[nH]c2c1)N1CCOCC1 | 383 | 1% (inactive) | 0% (inactive) | 88.3 | -277% (inactive) | 105 | -0.615 (inactive) | -2.8e-06 (inactive) | 0.00522 (inactive) | 11.9% (inactive) | 26.3% (inactive) |
| CC(=O)Nc1ccc(S(=O)(=O)NCC2CCC(C(=O)NCCCN3CCCC3=O)CC2)cc1 (stereo not given) | 318 | -0.8% (inactive) | 5.9% (inactive) | 112 | -15.4% (inactive) | 106 | -0.484 (inactive) | -3.3e-05 (inactive) | 0.00457 (inactive) | 20.7% (inactive) | 19.4% (inactive) |
| CC1CCN(C(=O)Cn2cc3c(n2)CCCC3)CC1 | 931 | -1.8% (inactive) | -26% (inactive) | 114 | -6.8% (inactive) | 89.8 | -0.612 (inactive) | -7.4e-06 (inactive) | 0.00712 (inactive) | -32.6% (inactive) | -60.8% (inactive) |
| COc1ccccc1Nc1ccc(C(=O)NC2CCCCC2)cn1 | 406 | 1% (inactive) | 1.1% (inactive) | 108 | -13.6% (inactive) | 110 | -0.39 (inactive) | -5.7e-05 (inactive) | 0.00711 (inactive) | -10.5% (inactive) | -22.4% (inactive) |
| COc1ccc2cc(CN(CCO)C(=O)c3ccccc3F)c(=O)[nH]c2c1 | 474 | 9.4% (inactive) | -16% (inactive) | 108 | -93% (inactive) | 110 | -0.496 (inactive) | 5.3e-06 (inactive) | 0.00191 (inactive) | -11.1% (inactive) | -5.69% (inactive) |
| CCCc1ccc(Oc2cn[nH]c2-c2ccc(O)c(C)c2O)cc1 | 679 | 5.8% (inactive) | 11% (inactive) | 98 | 16% (inactive) | 104 | -0.602 (inactive) | -1.2e-05 (inactive) | 0.00642 (inactive) | -1.06% (inactive) | -27.9% (inactive) |
| COc1cccc(C2CC(c3c(Cl)cccc3Cl)n3nc(N)nc3N2)c1 (stereo not given) | 568 | 13.8% (inactive) | -23.3% (inactive) | 75.1 | 25.6% (inactive) | 92.1 | -0.504 (inactive) | -1.9e-05 (inactive) | 0.00695 (inactive) | 22.2% (inactive) | 23.9% (inactive) |
| Cc1cc(C)c2ccc(N)nc2c1O | 408 | 0.1% (inactive) | 22.6% (inactive) | 6.8 | 41.6% (inactive) | 107 | -0.462 (inactive) | -5e-05 (inactive) | 0.00457 (inactive) | 21% (inactive) | 29.8% (inactive) |
| O=C(Nn1cnnc1)c1cc2c(s1)CCCC2 | 346 | -3.4% (inactive) | -5.7% (inactive) | 108 | -41.7% (inactive) | 112 | -0.411 (inactive) | -4.9e-05 (inactive) | 0.00357 (inactive) | -4.21% (inactive) | 7.24% (inactive) |
| COc1cc2c(cc1OC)C(c1ccc(C)o1)CC(=O)N2 (stereo not given) | 748 | 0% (inactive) | -33.4% (inactive) | 112 | -48.1% (inactive) | 122 | -0.574 (inactive) | -3e-05 (inactive) | 0.00589 (inactive) | 11.9% (inactive) | 30.4% (inactive) |
| COC(=O)c1cccc(S(=O)(=O)N2CCC(C)CC2)c1 | 326 | -10.3% (inactive) | 11.2% (inactive) | 95.5 | -70.6% (inactive) | 93 | -0.547 (inactive) | 5.2e-05 (inactive) | 0.00519 (inactive) | 0.114% (inactive) | -2.56% (inactive) |
| Cn1c(=O)c2c(nc(NCc3ccccc3)n2CCCc2ccccc2)n(C)c1=O | 759 | -1.6% (inactive) | 5.6% (inactive) | 101 | -77.1% (inactive) | 121 | -0.521 (inactive) | -1.3e-05 (inactive) | 0.00474 (inactive) | 16.3% (inactive) | 26.8% (inactive) |
| CCCNC(=O)NC1C(NC(=O)NCCC)N(C)C(=O)N1C (stereo not given) | 551 | -0.3% (inactive) | -4.3% (inactive) | 98.1 | -60.1% (inactive) | 116 | -0.461 (inactive) | 2.5e-05 (inactive) | 0.00546 (inactive) | -0.304% (inactive) | 16.2% (inactive) |
| COc1cccc(NC(=O)COC(=O)c2cccnc2)c1 | 354 | -1.6% (inactive) | -3.6% (inactive) | 105 | -15.5% (inactive) | 108 | -0.503 (inactive) | -6.6e-05 (inactive) | 0.0053 (inactive) | 20.2% (inactive) | 19.2% (inactive) |
| CC1(C)OC(=O)C(=CNc2ccccc2F)C(=O)O1 | 604 | -9.5% (inactive) | 29.9% (inactive) | 95.6 | 22.8% (inactive) | 96.8 | -0.606 (inactive) | -1.2e-05 (inactive) | 0.0057 (inactive) | 14.1% (inactive) | 28% (inactive) |
